According to PubChem BioAssay:
Active and inactive are the calls of the source.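 How the source made its calls, unless noted: active means fluorescence slope higher than the sample average by over 3 SD (cut at about -0.22 in these data, passing the limit was not always enough); inactive means the rest.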

Legend:
[1] = inhibitors of TNFa-induced NFkB p65 translocation, primary screen, imaging, HUVEC, MLSMR starter and 10KST1 sets (AID 438;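 active means inhibition above 20% together with a positive visual image hit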;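 further: compound added about 3h40 before a 20 min TNFalpha stimulation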;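 on inhibition: signal is the nuclear over cytoplasmic p65 intensity ratio per well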); settings: HUVEC TNFa-induced p65 nuclear translocation; cell count: measured here: nuclei count (cytotoxicity indicator), at 2.08 µM unless noted; inhibition: at 2 µM, stronger effect = higher value unless noted
[2] = inhibitors of mutant huntingtin aggregation, primary screen, imaging, exon1htt(103Q)mCFP cells, high-content imaging (AID 483;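 active means visual image review flags a hit and inhibition of aggregation exceeds 20%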;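 further: compound exposure lasted 3 days before fixation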;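 on nuclei count: percent of the per-plate median nuclei count of sample wells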); settings: exon1htt(103Q)mCFP cell line, aggregate imaging, at 2 µM; inhibition of aggregation: stronger effect = higher value; nuclei count: measured here: cell count, toxicity
[3] = inhibitors of E-selectin induction by TNFa, primary screen, imaging, HUVEC, immunofluorescence, MLSMR starter and 10KST1 sets (AID 487;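 active means visually confirmed hit in the image check and inhibition above 20%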;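 on inhibition: signal is fraction of cell area covered by stained E-selectin grains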;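 on nuclei count: 100% = median nuclei count of all wells on the same plate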); settings: HUVEC TNFalpha-induced E-selectin immunofluorescence imaging, at 2 µM; inhibition: stronger effect = higher value; nuclei count: measured here: cell number, toxicity
[4] = biological target: Voltage-gated potassium channel subunit beta-2 (Rattus norvegicus) (UniProt P62483); test: KvBeta enzyme negative modulators, primary screen, biochemical, NADPH fluorescence (AID 622); settings: recombinant KvBeta, 4-cyanobenzaldehyde reduction, at 10 µM, stronger effect = higher value;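 further: slope of raw intensity against log time taken from 70 to 1610 s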
Chain of Voltage-gated potassium channel subunit beta-2 (Rattus norvegicus) (P62483 whole entry, looked up): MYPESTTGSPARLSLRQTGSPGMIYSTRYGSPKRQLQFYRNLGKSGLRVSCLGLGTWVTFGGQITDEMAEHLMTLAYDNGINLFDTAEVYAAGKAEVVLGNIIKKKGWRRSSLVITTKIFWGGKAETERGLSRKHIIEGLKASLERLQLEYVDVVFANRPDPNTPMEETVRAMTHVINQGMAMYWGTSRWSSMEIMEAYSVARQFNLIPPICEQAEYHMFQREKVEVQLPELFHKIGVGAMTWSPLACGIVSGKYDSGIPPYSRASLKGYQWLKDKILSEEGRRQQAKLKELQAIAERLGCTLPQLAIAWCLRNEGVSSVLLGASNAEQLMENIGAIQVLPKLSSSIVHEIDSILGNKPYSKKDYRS

[5] = biological target: Voltage-gated potassium channel subunit beta-2 (Rattus norvegicus) (UniProt P62483); test: KvBeta positive modulators, primary screen, biochemical, NADPH fluorescence (AID 623;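 active means NADPH fluorescence slope more negative than the mean of all samples by about 3 SD, 99.7% confidence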;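 further: fluorescence intensity change per second fitted from 20 to 320 s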); settings: Recombinant KvBeta, NADPH fluorescence decrease slope, 10 min; at 10 µM; stronger effect = lower value
[6] = biological target: Alpha-2C adrenergic receptor (Homo sapiens) (UniProt P18825); test: modulators of alpha2C/GIRK thallium flux, primary screen, cell-based, HEK293 alpha2C/GIRK1/2 (AID 624;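 active means fluorescence slope after compound addition differing from the mean of all screened samples at 99.7% confidence, in either direction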;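 further: slope of fluorescence ratio to pre-addition baseline per second over 15 to 24 s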); settings: thallium flux BTC fluorescence, at 10 µM, actives lie on both sides
Chain of Alpha-2C adrenergic receptor (Homo sapiens) (P18825 whole entry, looked up): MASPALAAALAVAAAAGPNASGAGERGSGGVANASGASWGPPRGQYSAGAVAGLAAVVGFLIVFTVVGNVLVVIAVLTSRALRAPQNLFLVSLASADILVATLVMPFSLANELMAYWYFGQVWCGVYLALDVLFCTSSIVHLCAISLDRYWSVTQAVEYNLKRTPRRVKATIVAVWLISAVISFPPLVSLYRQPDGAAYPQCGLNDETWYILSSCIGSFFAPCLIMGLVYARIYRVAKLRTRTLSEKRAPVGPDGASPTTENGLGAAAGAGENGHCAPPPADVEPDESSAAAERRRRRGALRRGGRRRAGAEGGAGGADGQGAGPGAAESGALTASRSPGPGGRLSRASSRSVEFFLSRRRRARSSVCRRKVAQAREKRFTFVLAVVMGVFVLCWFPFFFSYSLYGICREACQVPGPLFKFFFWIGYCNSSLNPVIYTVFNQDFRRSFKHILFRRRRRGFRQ

[7] = inhibitors of Sendai virus-induced IRF3 signaling, primary screen, TLR/RLR signaling modifier project, cell-based, Sendai virus stimulus, luciferase, 10K MLSCN set (AID 602276;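 active means inhibition at or above 50% at 10 µM; inactive means inhibition below 50%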;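 further: firefly luciferase from ISG56 promoter only with Renilla not read in this screen; 0% = Sendai virus plus DMSO and 100% = medium plus DMSO without virus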); settings: HEK293 RL24 IRF3 luciferase reporter, at 10 µM, stronger effect = higher value
[8] = inhibitors of poly I:C-induced TLR3 signaling, primary screen, cell-based, poly I:C stimulus, luciferase, 10K MLSCN set (AID 602277;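 active means inhibition of the reporter signal at or above 50%; inactive means inhibition below 50%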); settings: HEK293-TLR3 RL24 IRF3 luciferase reporter, at 10 µM, stronger effect = higher value

| SMILES | cell count [1] | inhibition [1] | inhibition of aggregation [2] | nuclei count [2] [%] | inhibition [3] | nuclei count [3] [%] | fluorescence slope [4] | NADPH fluorescence slope [5] | slope [6] | inhibition [7] | inhibition [8] |
| --- | --- | --- | --- | --- | --- | --- | --- | --- | --- | --- | --- |
| Cc1cccc(C2=NCC(=O)N(CC(=O)NCc3ccco3)c3sc4c(c32)CCCC4)c1 | 291 | 14.7% (inactive) | 13.6% (inactive) | 92.1 | -48.4% (inactive) | 87.3 | -0.56 (inactive) | -8.4e-05 (inactive) | 0.00582 (inactive) | 14.4% (inactive) | 49.8% (inactive) |
| CC1(C)Cc2c(sc3c2C(=O)NC(c2cccnc2)N3)CO1 (centres undefined) | 328 | 6.5% (inactive) | 6% (inactive) | 98.3 | 4.5% (inactive) | 106 | -0.584 (inactive) | -3.1e-05 (inactive) | 0.00356 (inactive) | 3.52% (inactive) | 5.63% (inactive) |
| COc1ccccc1-n1c(O)c(C=NCc2ccc3c(c2)OCO3)c(=O)[nH]c1=O | 758 | -13.8% (inactive) | -35.1% (inactive) | 121 | -117% (inactive) | 124 | -0.611 (inactive) | -5.6e-05 (inactive) | 0.00662 (inactive) | 2.15% (inactive) | 9.73% (inactive) |
| CC(C)CC12CN3CCN(CC(C3)/C1=N/O)C2 | 291 | -16.4% (inactive) | -20% (inactive) | 126 | 4.9% (inactive) | 109 | -0.496 (inactive) | -1.4e-05 (inactive) | 0.00751 (inactive) | 19.2% (inactive) | 21.5% (inactive) |
| COc1ccc(S(=O)(=O)NC(CC(=O)N2CCC3(CC2)OCCO3)c2ccco2)cc1 (centres undefined) | 633 | 6.7% (inactive) | 16.2% (inactive) | 86.8 | -121% (inactive) | 144 | -0.451 (inactive) | -0.000345 (inactive) | 0.00534 (inactive) | 17.9% (inactive) | 22.1% (inactive) |
| COc1ccc(CN2CCN(C(=O)Cc3ccccc3)CC2)c(OC)c1 | 402 | 2.1% (inactive) | 8% (inactive) | 94 | -13.2% (inactive) | 114 | -0.6 (inactive) | 1.9e-05 (inactive) | 0.00526 (inactive) | 15.3% (inactive) | 25.6% (inactive) |
| CCc1ccc(OCCCN=C(C)c2c(O)n(C)c(=O)n(C)c2=O)cc1 | 627 | 0.2% (inactive) | -0.8% (inactive) | 84.3 | 23.8% (inactive) | 95.1 | -0.385 (inactive) | 2.2e-06 (inactive) | 0.00351 (inactive) | 11.6% (inactive) | 14.8% (inactive) |
| CCCCCCOc1ccc(CN2CCN(C)CC2)cc1 | 302 | -5% (inactive) | 2.1% (inactive) | 107 | -127% (inactive) | 128 | -0.46 (inactive) | -0.000138 (inactive) | 0.00769 (inactive) | 25.8% (inactive) | 8.4% (inactive) |
| O=C(c1ccncc1)C12CN3CN(CN(C3)C1)C2 | 459 | 4.5% (inactive) | 15.7% (inactive) | 104 | -155% (inactive) | 98.1 | -0.409 (inactive) | -3.9e-05 (inactive) | 0.00372 (inactive) | 10% (inactive) | 30.7% (inactive) |
| Cc1ccc2nc(N3CCN(C)CC3)[nH]c2c1 | 369 | -15.9% (inactive) | 5.5% (inactive) | 87.6 | 5.8% (inactive) | 97.7 | -0.506 (inactive) | 4.2e-05 (inactive) | 0.00535 (inactive) | -66.5% (inactive) | -98.1% (inactive) |
| O=C(NC1(C(F)(F)F)Oc2ccc(Cl)cc2O1)N1CCC2(CC1)OCCO2 (centres undefined) | 676 | -22.3% (inactive) | -18.5% (inactive) | 114 | -97.5% (inactive) | 108 | -0.513 (inactive) | -9.9e-05 (inactive) | 0.00493 (inactive) | 8.96% (inactive) | 38.5% (inactive) |
| CC(=NCCCO)c1c(O)n(Cc2ccccc2)c(=O)[nH]c1=O | 374 | -1.2% (inactive) | -15.8% (inactive) | 113 | -197% (inactive) | 130 | -0.384 (inactive) | -3.6e-05 (inactive) | 0.00369 (inactive) | 13% (inactive) | 11% (inactive) |
| CC1CCC(C(=O)NC(C(=O)N2CCC3(CC2)OCCO3)C(C)C)CC1 (centres undefined) | 251 | 3.4% (inactive) | 0.1% (inactive) | 97.2 | 1.3% (inactive) | 88 | -0.399 (inactive) | -0.00014 (inactive) | 0.00626 (inactive) | 5.72% (inactive) | 20.1% (inactive) |
| CCn1c(C)c(C(=O)O)c2cc(OC)ccc21 | 617 | 3.5% (inactive) | 1.8% (inactive) | 96.3 | 11.4% (inactive) | 107 | -0.495 (inactive) | -2.5e-05 (inactive) | 0.00472 (inactive) | 14.5% (inactive) | 22.2% (inactive) |
| Cc1ccc(-c2nc(CS(=O)CC(=O)N3CCC4(CC3)OCCO4)c(C)o2)cc1 (centres undefined) | 704 | -30.6% (inactive) | -2.4% (inactive) | 99.4 | -4.2% (inactive) | 101 | -0.62 (inactive) | -2.5e-05 (inactive) | 0.00606 (inactive) | 16.5% (inactive) | 19.1% (inactive) |
| O=C(CCCOc1ccc(Cl)cc1Cl)N1CCC2(CC1)OCCO2 | 751 | -20.4% (inactive) | -14.9% (inactive) | 114 | -51.1% (inactive) | 102 | -0.365 (inactive) | -4.9e-05 (inactive) | 0.0028 (inactive) | -4.5% (inactive) | -38.8% (inactive) |
| COc1ccc(N2CCN(CCCN)CC2)cc1 | 356 | 2.8% (inactive) | -5.7% (inactive) | 106 | -21% (inactive) | 113 | -0.603 (inactive) | -1.3e-05 (inactive) | 0.00595 (inactive) | 11.2% (inactive) | 15.4% (inactive) |
| CCn1nc(-c2ccccc2)nc2c(=O)n(C)c(=O)nc1-2 | 367 | -31.1% (inactive) | -8.2% (inactive) | 86 | -133% (inactive) | 109 | -0.457 (inactive) | 1.4e-06 (inactive) | -0.00207 (active) | -39.4% (inactive) | 94.3% (active) |
| CC(=O)C1C(=O)NC23CCCCC2C1c1ccccc1O3 (centres undefined) | 622 | 3.3% (inactive) | 2.2% (inactive) | 109 | 25.3% (inactive) | 99.5 | -0.357 (inactive) | 4e-05 (inactive) | 0.0063 (inactive) | 4.02% (inactive) | 14.8% (inactive) |
| CCN1CCN(Cc2cc(Br)cc(OC)c2O)CC1 | 579 | 3.6% (inactive) | 20.4% (inactive) | 99.4 | -82.5% (inactive) | 123 | -0.441 (inactive) | -4e-05 (inactive) | 0.00663 (inactive) | -7.48% (inactive) | 5.42% (inactive) |
| CCOc1ccc(-n2c(O)c(C=NCCN(CC)CC)c(=O)[nH]c2=O)cc1 | 411 | -1.5% (inactive) | -1.7% (inactive) | 89.3 | -87.3% (inactive) | 125 | -0.553 (inactive) | 1.2e-05 (inactive) | 0.00486 (inactive) | 0.257% (inactive) | 1.28% (inactive) |
| CCCCn1c(C)c(C(=O)OCC)c2c(CN3CCOCC3)c(O)ccc21 | 702 | 0.6% (inactive) | -0.7% (inactive) | 82.8 | -44.3% (inactive) | 100 | -0.373 (inactive) | -2.7e-05 (inactive) | 0.00475 (inactive) | 11.9% (inactive) | 19.2% (inactive) |
| O=c1[nH]c(=O)n(-c2ccc(F)cc2)c(O)c1C=Nc1ccccc1N1CCCC1 | 459 | -0.3% (inactive) | -4.4% (inactive) | 112 | -109% (inactive) | 118 | -0.0108 (inactive) | 1.9e-06 (inactive) | 0.00376 (inactive) | 3.89% (inactive) | 14.6% (inactive) |
| O=C(c1ccc2nc(-c3ccco3)c(-c3ccco3)nc2c1)N1CCC2(CC1)OCCO2 | 597 | -12.6% (inactive) | -4.6% (inactive) | 93.5 | 9% (inactive) | 105 | -0.104 (inactive) | -5.1e-06 (inactive) | 0.00382 (inactive) | -1.04% (inactive) | -7.99% (inactive) |
| Cc1ccc(C(=O)C2CN3CCC2CC3)cc1 (centres undefined) | 882 | -7.3% (inactive) | -13.1% (inactive) | 103 | -84.2% (inactive) | 111 | -0.441 (inactive) | -2.3e-05 (inactive) | 0.00351 (inactive) | 11.9% (inactive) | 43.4% (inactive) |
| COc1ccc(CCn2c(O)c(C=NCCCN(C)C)c(=O)[nH]c2=O)cc1OC | 338 | -1.6% (inactive) | 12.1% (inactive) | 110 | -38.1% (inactive) | 108 | -0.446 (inactive) | -2.8e-05 (inactive) | 0.00426 (inactive) | 11.5% (inactive) | 8.09% (inactive) |
| C(#CCN1CCOCC1)COCC#Cc1ccccc1 | 422 | 1.2% (inactive) | 12.8% (inactive) | 94.4 | -4.6% (inactive) | 112 | -0.622 (inactive) | -5e-05 (inactive) | 0.00639 (inactive) | 8.54% (inactive) | 30.6% (inactive) |
| c1ccc(C2NCc3ccccc3-n3cccc32)cc1 (centres undefined) | 704 | -11% (inactive) | 22.5% (inactive) | 66.6 | -10.1% (inactive) | 93.5 | -0.554 (inactive) | -4e-05 (inactive) | 0.00504 (inactive) | 6.74% (inactive) | 15.8% (inactive) |
| CC1=C(C(=O)N2CCC3(CC2)OCCO3)C2(CCC(C)CC2)OC1=O (centres undefined) | 651 | -25.5% (inactive) | 3.3% (inactive) | 104 | -0.9% (inactive) | 103 | -0.377 (inactive) | -4.4e-05 (inactive) | 0.00593 (inactive) | 7.64% (inactive) | 31.1% (inactive) |
